Sampled rows, rich in hits. Any-hit rate of the full collection: about 0.96%.
Rhodamine autofl = compound autofluorescence in rhodamine spectral region; Rhodamine-region fluorescence, 547/598 nm, Tris buffer; stronger effect = higher value; max dye-equivalent concentration, M; 59,000 compounds, 0.05% hits; AID 594; in the data active = max dye-equivalent concentration above about 11 nM; inconclusive = between about 1.1 nM and that limit
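A six-point rhodamine series on each plate calibrates the signal. Compounds sit in 100 mM Tris (pH 8.0) for 15 min at ambient temperature before imaging through 547 nm/598 nm filters.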
Resorufin autofl = compounds fluorescent in resorufin spectral region; 59,000 compounds, 0.04% hits; Compound fluorescence, resorufin region 547/598 nm, buffer; stronger effect = higher value; max dye-equivalent concentration, M
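Compounds in 100 mM Tris buffer, pH 8.0, incubated 15 min at room temperature, then read with 547 nm excitation and 598 nm emission filters. Fluorescence was converted to dye-equivalent concentration using an on-plate six-point resorufin standard curve.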
Fluorescein autfl = fluorescein region autofluorescence; Compound autofluorescence, 480/540 nm, fluorescein-equivalent; stronger effect = higher value; max fluorescein-equivalent concentration, M; 59,000 compounds, 0.91% hits; AID 593; in the data active = max fluorescein-equivalent concentration above about 10 nM; inconclusive = between about 1.1 nM and that limit
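First, buffer (100 mM Tris, pH 8.0) dispensed; second, compounds and fluorescein standards pinned in; third, 15 min room-temperature incubation; finally, imaging at ex 480 nm/em 540 nm. Fluorescence normalized against the six-point fluorescein curve.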
A488 fluor = compound fluoresces in the A488 spectral region | 59,000 compounds, 0.1% hits | max dye equivalency, M | AID 591 | compound autofluorescence, A488 spectral region, dye equivalency; Compound Type: qHTS ECL - MLSMR
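Read-out: relative fluorescence at 480/540 nm, expressed as Alexa 488 dye-equivalent concentration from a six-point A488 standard included per plate. Conditions: 100 mM Tris, pH 8.0; 15 min incubation, room temperature.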
Texas Red fluor = compound fluoresces in the Texas Red spectral region; Compound fluorescence, Texas Red channel, 547/618 nm; stronger effect = higher value; max dye-equivalent concentration, M; 59,000 compounds, 0.06% hits; in the data active = max dye-equivalent concentration above about 10 nM; inconclusive = between about 1.1 nM and that limit
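Compound titrations in 100 mM Tris pH 8.0 were incubated 15 min at room temperature and read at 547 nm excitation / 618 nm emission. Texas Red six-point standard curve on each plate converted fluorescence to dye-equivalent concentration.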
A647 autofl = compound autofluorescence in A647 spectral region; Compound fluorescence, A647 channel (570/671 nm), Tris buffer; max dye-equivalent concentration, M; 59,000 tested, under 10 active
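Tris 100 mM pH 8.0; cpd + A647 stds pin-transferred; 15 min RT; CCD imager, ex 570/em 671. Output = A647-equivalent conc. per cpd conc.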
Large screens that a line does not name were inactive; ! = repeats disagree. Unless noted, the rule behind the calls is not given here.

C#C[C@@]1(O)CC[C@H]2[C@H]3CCC4=Cc5oncc5C[C@]4(C)[C@@H]3CC[C@@]21C	none
Cc1cc(C(F)(F)F)c2c(N)c(C(=O)Nc3cc(C)on3)sc2n1	Fluorescein autfl 1.22e-08M
C[C@H]1[C@H](C)CC[C@@]2(C(=O)O)CC[C@]3(C)C(=CC[C@@H]4[C@@]5(C)CC[C@H](O)C(C)(C)[C@@H]5CC[C@@]43C)[C@@H]12	none
CN1CCN(C(=O)CSc2nc(-c3cccs3)cc(-c3cccs3)c2C#N)CC1	Fluorescein autfl 2e-08M, Texas Red fluor inconclusive
COc1cccc2cc(-c3nc(-c4cccs4)cs3)c(=O)oc12	Fluorescein autfl 2.39e-08M
CCOC(=O)N1CC=C2C(C#N)=C(N)C(C#N)(C#N)[C@H](c3ccsc3)[C@H]2C1	Fluorescein autfl inconclusive, Texas Red fluor inconclusive
Oc1ccc([C@@H]2CNCc3sccc32)cc1O	Fluorescein autfl inconclusive
CC[C@@]12CCCN3CCc4c(n(c5ccccc45)C(=O)C1)[C@H]32	Fluorescein autfl 1.2e-08M!
Cc1cc2c(cc1C)NC(c1c(C)n(C)n(-c3ccccc3)c1=O)C1=C(CC(C)(C)CC1=O)N2 (configuration not stated)	Fluorescein autfl 4.3e-08M, A488 fluor inconclusive, Texas Red fluor inconclusive
Cc1cccc(-n2c(O)c(C=Nc3c(C)n(C)n(-c4ccccc4)c3=O)c3ccccc3c2=O)n1	Fluorescein autfl 5.7e-08M, A488 fluor inconclusive
C=CCOn1c(=O)c(-c2ccc(OC)cc2)[n+]([O-])c2ccccc21	Texas Red fluor inconclusive
COc1ccc(NC(=O)C2Cc3ccccc3CN2C(=O)c2ccccc2)cn1 (configuration not stated)	Fluorescein autfl 5.91e-08M, A488 fluor inconclusive
CO[C@@]12C[C@@H](COC(=O)c3cncc(Br)c3)CN(C)[C@H]1Cc1cn(C)c3cccc2c13	Fluorescein autfl 2.5e-08M!
COc1cccc(/C=C/c2ccncc2)c1OC	none
O=C(O)c1ccc2c3c(ncnc13)-c1ccccc1C2=O	Fluorescein autfl 1.4e-08M, Texas Red fluor inconclusive
COCCn1c(=O)c(-c2cccs2)nc2cnc(Nc3ccccc3)nc21	Fluorescein autfl 2.69e-08M
COc1ccc(C2C=C(c3ccc(Br)cc3)Nc3nc(N4C(=O)CCC4=O)nn32)cc1 (configuration not stated)	Fluorescein autfl 1.14e-08M
COc1cccc(Cn2c(N)c(C#N)c3nc4ccccc4nc32)c1OC	Fluorescein autfl 1.3e-08M
N=c1ccn2c(n1)O[C@@H]1[C@@H](O)[C@H](CO)O[C@H]12	none
C=CCn1c(O)c(CN2CCN(Cc3ccccc3)CC2)c(C)c(C#N)c1=O	Fluorescein autfl 2.1e-08M
Cc1ccc(-c2c3c(=O)n(C)c(=O)n(C)c3cn2N2CCOCC2)cc1	Fluorescein autfl inconclusive
COc1ccc(CNC(=O)c2cc3c(=O)n4ccccc4nc3n(Cc3ccco3)c2=N)cc1	Fluorescein autfl 1.95e-08M
C[C@@H]1C(=O)O[C@H]2[C@@H](O)[C@@]34[C@H]5C[C@H](C(C)(C)C)[C@@]36[C@H](OC(=O)[C@@H]6O)O[C@@]4(C(=O)O5)[C@@]12O	none
Cc1nccn1-c1c2c(c(C#N)c3nc4ccccc4n13)CCCC2	Fluorescein autfl 1.4e-08M, Texas Red fluor inconclusive
CN1C(=O)c2cccc(NCCCN3C(=O)c4ccccc4C3=O)c2C1=O	Fluorescein autfl 6.66e-08M, A488 fluor inconclusive
N#Cc1c(N2CCCCC2)nc(N2CCCCC2)c2c1CCN(Cc1ccccc1)C2	Fluorescein autfl 4.8e-08M, A488 fluor inconclusive
COc1cccc(C2C3CN(C)CC=C3C(C#N)=C(N)C2(C#N)C#N)c1OC (configuration not stated)	Fluorescein autfl 5.2e-08M, A488 fluor inconclusive
O=C(O)c1ccc2c(c1C(=O)O)C(=O)OC2(c1ccc(O)cc1)c1ccc(O)cc1	none
Cc1cc(-c2ccco2)c(C#N)c2nc3ccccc3n12	Fluorescein autfl 1.6e-07M, A488 fluor inconclusive
CCOC(=O)C1CCCN(c2nc3ccccc3nc2C(C#N)C(=O)OCCOC)C1 (configuration not stated)	Fluorescein autfl inconclusive
CC(=O)Nc1nc2n(n1)C(c1ccc(F)cc1)C=C(c1ccccc1)N2 (configuration not stated)	Fluorescein autfl 1.4e-08M
N#CC1=C(N)N(c2ccccc2)C2=C(C(=O)CCC2)C1c1ccsc1 (configuration not stated)	none
Cc1c(CN2CCCCC2)c(O)n(CCCO)c(=O)c1C#N	Fluorescein autfl 1.6e-08M, Texas Red fluor inconclusive
O=C1c2ccccc2C(=O)c2c(NC3CCCCC3)ccc(Nc3ccc(S(=O)(=O)O)cc3)c21	Rhodamine autofl 1.2e-08M, Resorufin autofl inconclusive, Fluorescein autfl inconclusive, Texas Red fluor 6.07e-08M
COc1ccccc1/C=c1\sc2nc(-c3cccs3)nn2c1=O	none
C=CCN1C(=O)C2(c3ccccc31)C1CCCC=C1C(C#N)=C(N)C2(C#N)C#N (configuration not stated)	none
Cc1sc2nc(CSc3nc4ccccc4c(=O)n3CCCN3CCOCC3)[nH]c(=O)c2c1C	Fluorescein autfl 3.41e-08M, A488 fluor inconclusive
O=C(O)/C=C(/C(=O)O)[C@]12CCN3CC4=CCO[C@@H]5CC(=O)N[C@@H]1[C@H]5[C@H]4C[C@H]32	none
Cc1nnc2sc(-c3ccc(NC(=O)c4cccnc4)cc3)nn12	Fluorescein autfl inconclusive, Texas Red fluor inconclusive
CC#C[C@@]1(O)CC[C@@H]2[C@@H]3CCC4=CC(=O)CCC4=C3[C@@H](c3ccc(N(C)C)cc3)C[C@]21C	none
CCN(CC)c1ccc(C=N/C(C#N)=C(\N)C#N)cc1	Rhodamine autofl inconclusive, Fluorescein autfl 5.03e-07M, A488 fluor 2.56e-08M, Texas Red fluor inconclusive
CN(C)CCCNc1cc(O)c2c(c1O)C(=O)c1ccccc1C2=O	Rhodamine autofl 1.8e-08M, Resorufin autofl 1.3e-08M, Fluorescein autfl inconclusive, Texas Red fluor 4.6e-08M
CSc1c(C#N)c(N)c(C#N)c2c1COC(C)(C)C2	Fluorescein autfl inconclusive
COc1ccc(C(=O)N2CCC3(CC2)CN(c2cccc(-c4ccccc4)c2)C3)cc1	none
CCOC(=O)N1CCC(Nc2nc3ccccc3n3nnnc23)CC1	Fluorescein autfl 1.13e-08M
CN1CCc2c(sc3c2C(=O)NC(/C=C/c2ccco2)N3)C1 (configuration not stated)	Fluorescein autfl 1.33e-08M
Cc1nnc2sc(-c3ccc(NC(=O)c4ccc(-c5ccc(Cl)cc5Cl)o4)cc3)nn12	Rhodamine autofl inconclusive, Resorufin autofl inconclusive, Fluorescein autfl 1.22e-08M, Texas Red fluor inconclusive
CCc1nnc(NC(=O)C2CCCN(c3nc4ccccc4s3)C2)s1 (configuration not stated)	Fluorescein autfl inconclusive
C=C[C@H]1CN2CC[C@@H]1C[C@@H]2[C@@H](O)c1ccnc2ccc(OC)cc12	Fluorescein autfl inconclusive
CCCCC#Cc1nc(N)c2ncn([C@@H]3O[C@@H](C(=O)NCC)[C@H](O)[C@@H]3O)c2n1	none
